Test results as given in PubChem BioAssay (NCATS).
Results filed as inconclusive are left out. The source made the active and inactive calls. Unless noted, the call rests on the fitted dose curve; in most records, active means well fitted cell-killing curve with a large enough effect; inconclusive means small, poorly fitted or top-dose-only effect; inactive means flat fitted curve, though single readings scatter.

How the values were obtained:
[1] = Cell Viability - LYMP2-025 (AID 976); further: series mostly up to about 92 µM
Outline: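 Acute cytotoxicity is scored as a concentration-dependent fall in intracellular ATP, measured by luciferase luminescence, in human lymphoblastoid LYMP2-025 cells exposed to compound for 24 hours at 37 C. AC50 values come from standard Hill fits.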

[2] = Cell Viability - LYMP2-002 (AID 977); further: series mostly up to about 92 µM
Outline: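 Human lymphoblastoid cells, 2500/well, complete medium; 5 h 37 C settle; compound 24 h 37 C; CellTiter-Glo, 30 min RT; luminescence. Decrease in ATP = cytotoxicity; AC50 via Hill equation.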

[3] = Cell Viability - LYMP2-006 (AID 978); further: series mostly up to about 92 µM; nearly all actives have a fitted effect of over 60% in size
Outline: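 Potency values are Hill-fit AC50s for decreases in intracellular ATP (CellTiter-Glo luminescence). LYMP2-006 lymphoblastoid cells, 2500 per well, were exposed to compound in complete culture medium for 24 hr at 37 C.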

[4] = Cell Viability - LYMP2-007 (AID 979);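 further: cells exposed to compound for 24 h before reading; nearly all actives have a fitted effect of over 60% in size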
Outline: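 Cells are seeded at 2500 per well and rested 5 hr. Compounds are then added over a concentration series for 24 hr at 37 C. CellTiter-Glo is added for 30 min at room temperature before luminescence reading.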

[5] = Cell Viability - LYMP2-008 (AID 980); further: nearly all actives have a fitted effect of over 60% in size
Outline: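 Cells seeded at 2500/well and rested 5 hr at 37 C; compounds added over a concentration range and incubated 24 hr at 37 C; CellTiter-Glo added, 30 min at room temperature; luminescence read and AC50 fitted with Hill model.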

[6] = Cell Viability - LYMP2-010 (AID 981); further: nearly all actives have a fitted effect of over 55% in size
Outline: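 Steps: seed 2500 LYMP2-010 cells per well; incubate 5 hr at 37 C; add compound; incubate 24 hr at 37 C; add CellTiter-Glo, wait 30 min at room temperature; read luminescence. Concentration-response fitted to Hill equation for AC50.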

[7] = Cell Viability - LYMP2-012 (AID 982);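 further: cellular ATP by luciferase luminescence where a drop means cytotoxicity; cells exposed to compound for one day before reading; nearly all actives have a fitted effect of over 55% in size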
[8] = Cell Viability - LYMP2-016 (AID 984); further: nearly all actives have a fitted effect of over 55% in size
Outline: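 Cytotoxicity was scored by luminescent ATP content (CellTiter-Glo) after 24 h compound exposure at 37 C of a human lymphoblastoid line at 2500 cells/well. Concentration-response data were fitted to the Hill equation for AC50.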

[9] = Cell Viability - LYMP2-018 (AID 985);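 further: compound exposure lasted 24 hr at 37 °C; nearly all actives have a fitted effect of over 50% in size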
Outline: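 Seed 2500 lymphoblastoid cells per well, incubate 5 hr at 37 C, add compound and incubate 24 hr at 37 C, add CellTiter-Glo, wait 30 min at room temperature, then read luminescence.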

[10] = Cell Viability - LYMP2-020 (AID 986); further: series mostly up to about 92 µM; nearly all actives have a fitted effect of over 55% in size
Outline: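 Seed 2500 cells per well and incubate 5 hr at 37 C. Add compounds at a concentration series and incubate 24 hr at 37 C. Add CellTiter-Glo, wait 30 min at RT, read luminescence, and fit a Hill curve for AC50.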

[11] = Cell Viability - LYMP2-022 (AID 987); further: nearly all actives have a fitted effect of over 55% in size
Outline: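 Cells were seeded at 2500 per well, rested 5 hr at 37 C, and treated with titrated compounds for 24 hr at 37 C. Cellular ATP was then quantified by luciferase luminescence, and AC50 values were derived from Hill-modelled concentration-response curves.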

[12] = Cell Viability - LYMP2-024 (AID 988); further: nearly all actives have a fitted effect of over 60% in size
Outline: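 qHTS cytotoxicity, human lymphoblastoid line, complete medium; 24 h cpd treatment, 37 C; CellTiter-Glo ATP luminescence readout; tetraoctylammonium bromide positive control; AC50 via Hill fit.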

[13] = Cell Viability - LYMP2-026 (AID 989); further: nearly all actives have a fitted effect of over 50% in size
Outline: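 Cells are seeded at 2500 per well and held 5 hr at 37 C. Compounds are added in concentration series for 24 hr, then CellTiter-Glo reagent is applied and luminescence read.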

[14] = Cell Viability - LYMP1-002 - Assay at 24 hr (AID 993)
Outline: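 Acute toxicity is measured as concentration-dependent loss of cellular ATP in a human lymphoblastoid line (Coriell LYMP1-002) after 24 h treatment in complete medium. ATP is quantified by luciferase luminescence and AC50 derived by Hill modelling.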

[15] = Cell Viability - LYMP1-002 - Assay at 40 hr (AID 994); further: nearly all actives have a fitted effect of over 60% in size
Outline: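 Cells are plated at 2500 per well and rested 5 hr at 37 C. Compounds are added and incubated 40 hr at 37 C. CellTiter-Glo reagent is added for 30 min at room temperature before luminescence is read.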

[16] = qHTS Assay for Identification of Small Molecule Inducers of Hypoxia Response (AID 2120; active means well fitted curve in the direction sought with a large enough effect in the signal ratio, with a control signal flat, not every such curve was filed as active; the % refers to the signal ratio)
Outline: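 Cell-based qHTS for reporter induction: hypoxia response element controlled beta-lactamase in ME-180 cells. Compounds incubated 17 h at 37 degrees C; activity from blue/green (460/530 nm) ratio, inducers ranked by AC50.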

[17] = Cell Viability - LYMP2-014 (AID 983); further: series mostly up to about 92 µM; nearly all actives have a fitted effect of over 50% in size
Outline: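 Cells are plated at 2500/well and left 5 hr at 37 C. Compounds are added across a concentration range and incubated 24 hr at 37 C in complete medium. CellTiter-Glo is added, and luminescence is read after 30 min at room temperature.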

Measured: Potency

COC(=O)CC#N
not listed: [17]
inactive: all other assays above

CCCC=O
not listed: [8] | [13] | [17]
inactive: all other assays above

CCCCCCCCN
not listed: [9]
inactive: all other assays above

O=C(O)c1ccc(C(=O)O)cc1
not listed: [13]
inactive: all other assays above

Clc1ccc(Cl)c(Cl)c1Cl
not listed: [9] | [17]
inactive: all other assays above

CC(O)CC(C)O (configuration not stated)
not listed: [13]
inactive: all other assays above

O=CNc1ccccc1
not listed: [12] | [13]
inactive: all other assays above

CC(=O)OC(C)=O
not listed: [12] | [15]
inactive: all other assays above

S=C([S-])NCCNC(=S)[S-].[Zn+2]
not listed: [8] | [15]
inactive: all other assays above

O=[N+]([O-])c1c(Cl)cc(Cl)cc1Cl
not listed: [8]
inactive: all other assays above

O=C(O)/C=C/C(=O)O
not listed: [8]
inactive: all other assays above

ON=C1CCCCC1
not listed: [12]
inactive: all other assays above

CCC(C)=O
not listed: [17]
inactive: all other assays above

Cc1ccc(C)c(N)c1
not listed: [9] | [12]
inactive: all other assays above

C1CCOC1
not listed: [11] | [15] | [17]
inactive: all other assays above

CCCCC(CC)CO (configuration not stated)
not listed: [15] | [17]
inactive: all other assays above

Nc1ccccc1[N+](=O)[O-]
not listed: [12]
inactive: all other assays above

N#CCc1ccccc1[N+](=O)[O-]
not listed: [3] | [8]
inactive: all other assays above
